Screening results from PubChem BioAssay.
This is a sample that favours compounds with a hit; in the whole collection about 6.9% have one here.
KB-3-1 tox – kills parental KB-3-1 adenocarcinoma cells. AID 1347075. KB-3-1 viability, CellTiter-Glo ATP luminescence, 72 h. 400,000 compounds, 1.4% hits. Potency, µM (top dose mostly 46.1 µM), actives largely listed as cytotoxic; further: potency means the concentration at half of the fitted maximal effect; on the % scale 0 is the no-effect control and ±100 the full control effect; nearly all actives have a fitted effect of over 60% in size
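KB-3-1 cells, DMEM (no phenol red) + 10% FBS; compound by pin transfer, 72 h, 37 °C. Readout: CellTiter-Glo luminescence after 10 min. Data normalized, curve-fitted.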
ASM inhibitor – blocks human secretory acid sphingomyelinase; placental ASM, HMU-PC fluorogenic substrate, 60 min; Potency, µM (top dose mostly 57.5 µM), for the others: at the highest dose activity change, negative = inhibition, actives largely listed as inhibitors; 340,000 compounds, 0.006% hits; AID 504937; further: potency means the concentration at half of the fitted maximal effect
Target sequence (P17405 47-631 limits assumed): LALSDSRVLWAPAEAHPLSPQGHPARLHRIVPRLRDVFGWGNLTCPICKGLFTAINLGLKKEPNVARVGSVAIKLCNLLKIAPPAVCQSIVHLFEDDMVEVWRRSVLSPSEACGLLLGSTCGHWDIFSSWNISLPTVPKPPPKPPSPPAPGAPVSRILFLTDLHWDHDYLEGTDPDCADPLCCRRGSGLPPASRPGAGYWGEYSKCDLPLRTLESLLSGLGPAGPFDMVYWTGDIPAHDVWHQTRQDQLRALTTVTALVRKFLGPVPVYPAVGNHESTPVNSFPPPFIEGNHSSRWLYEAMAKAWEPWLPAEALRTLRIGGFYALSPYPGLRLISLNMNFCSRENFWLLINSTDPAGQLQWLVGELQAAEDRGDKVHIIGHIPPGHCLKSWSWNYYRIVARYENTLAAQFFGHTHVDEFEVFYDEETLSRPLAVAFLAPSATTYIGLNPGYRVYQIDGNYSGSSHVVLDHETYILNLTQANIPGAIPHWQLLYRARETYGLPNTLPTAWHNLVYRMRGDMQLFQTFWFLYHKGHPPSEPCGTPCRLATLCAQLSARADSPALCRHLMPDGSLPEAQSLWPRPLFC
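Steps: dispense placental human ASM, pin compound, wait 10 min at room temperature, add HMU-PC0 substrate at 9 uM final, incubate 60 min at 37 °C, add stop solution raising pH to 10, read fluorescence.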
SW480 rerep – DNA re-replication induction in SW480 cells; SW480 DNA re-replication, Hoechst DNA content imaging, 48 h; 340,000 compounds, 1.8% hits; AID 624297; Potency, µM (series often up to 46.1 µM), inactives show at the top dose re-replication activation, hits mostly activators; further: potency means the concentration at half of the fitted maximal effect; % of control where 0% means no effect; nearly all actives have a fitted effect of over 55% in size
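Image-based DNA-content assay: after two days of treatment, nuclei were labelled with the DNA dye Hoechst and imaged, and hits were compounds raising the count of nuclei showing high fluorescence intensity.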
KB-V1 cytotox – kills drug-selected multidrug resistant KB-V1 cells | AID 1347076 | 400,000 compounds, 3.4% hits | KB-V1 MDR cells viability, CellTiter-Glo, 72 h | Potency, µM (titrated, usually from 46.1 µM), most hits filed as cytotoxic; further: potency means the concentration at half of the fitted maximal effect; on the % scale 0 is the no-effect control and ±100 the full control effect; nearly all actives have a fitted effect of over 60% in size
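Luminescent ATP read-out (CellTiter-Glo, 10 min) measures survival of drug-selected KB-V1 MDR cells after 72 h, 37 degrees C compound exposure. Medium: phenol-red-free DMEM, 10% FBS. Values from fitted concentration-response curves.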
Giardia kill – kills Giardia lamblia; activity change, % at 7.66 µM, hits read low; Giardia lamblia trophozoite viability; 340,000 compounds, 0.15% hits; AID 540267; in the data active means activity change below about -80%; inconclusive means between about -30% and that limit;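 further: parasites exposed to compound for two days anaerobically before the ATP read; on the % scale 0 is the no-effect control and ±100 the full control effect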
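Anaerobic 48 hrs incubation at 37 deg C of 100 trophozoites/well with test compounds; ATPLite 1-Step luminescence, 15-30 min RT, reports cellular ATP as viability.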
MCF10A rereplic – inducers of DNA re-replication in MCF 10A breast cells | MCF 10A DNA re-replication, Hoechst nuclear intensity, 48 h | 350,000 compounds, 2.9% hits | Potency, µM (series often up to 46.1 µM), for inactives: at the highest dose activity, positive = re-replication, most hits filed as activators; further: potency means the concentration at half of the fitted maximal effect; % of control where 0% means no effect; nearly all actives have a fitted effect of over 50% in size
* = called active by the depositor; i = inactive; ? = inconclusive; / = no result given; [ ] = dose if it differs, or a comment. Unless noted, the call rests on the fitted dose curve; in most records, active means well fitted curve in the direction sought with a large enough effect; inconclusive means small, poorly fitted or top-dose-only effect, or another doubt; inactive means no such curve, though single readings can be large; an effect the other way counts as inactive or inconclusive.

SMILES | KB-3-1 tox | ASM inhibitor | SW480 rerep | KB-V1 cytotox | Giardia kill | MCF10A rereplic
CN1CCCN(C(=O)c2ccc(Cl)c(S(=O)(=O)N(C)c3ccccc3)c2)CC1 | i | 0% | 13% | ? | -4 | 21µM*
O=[N+]([O-])c1cc(C(F)(F)F)ccc1NCCOc1ccccc1 | i | -12% | 18% | i | -6 | -4%
COc1ccccc1CNC(=O)COC(=O)Cn1cnc2ccccc21 | i | 3% | ? | i | 15 | 0.82µM*
O=S(=O)(Nc1ccc(N2CCOCC2)cc1)c1ccccc1 | i | 1% | 1% | i | -2 | -1%
Cc1nc2ncnn2c(N2CCN(C(c3ccccc3)c3ccccc3)CC2)c1C | i | -10% | -3% | 23µM* | -3 | ?
Cc1cc(/C=C\c2ccc3cc(N(C)C)ccc3[n+]2C)c(C)n1-c1ccccc1 | 4.6µM* | ? | -8% | ? | -1 | -3%
COc1cccc(N2CCN(C(=O)c3ccc4c(=O)n(CCc5ccccc5)c(=O)[nH]c4c3)CC2)c1 | i | / | / | i | / | /
Cc1ccc(Nc2cc(C)nc3nc(Cc4ccc(Cl)cc4)nn23)cc1 | i | / | / | i | / | /
CCc1ccccc1Nc1cc(C(=O)NCCCN(C)C2CCCCC2)c2ccccc2n1 | i | / | / | i | / | /
COc1ccc(/C=C/C(=O)N2CC(C)OC(C)C2)cc1OC (centres undefined) | i | -1% | 3% | i | -5 | -3%
COc1ccccc1OCCOCCOc1ccc(C)cc1[N+](=O)[O-] | i | 3% | 9% | 13µM* | 19 | 19%
COc1ccc(-c2nnc(SCC(=O)N(Cc3ccccc3)C(C)(C)C)o2)cc1OC | ? | -14% | -16% | 9.2µM* | 1 | ?
COCCNc1nc2c(c(=O)n(C)c(=O)n2C)n1CCCc1ccccc1 | i | / | / | 16µM* | / | /
COc1nc(OC)nc(Oc2ccc(Cl)cc2[N+](=O)[O-])n1 | i | 0% | -5% | i | -2 | 2%
c1ccc(CCNc2ccnc3cc4ccccc4cc23)cc1 | 18µM* | i | 16µM* | 8.2µM* | 11 | 16µM*
Cc1cc(=O)[nH]c2ccc(Cl)cc12 | 2.3µM* | 2% | -3% | ? | -1 | 0%
CCOC(=O)[C@H](CCc1ccccc1)N[C@@H](C)C(=O)N1Cc2ccccc2C[C@H]1C(=O)O | i | -1% | 0% | i | -24 | 0.12µM*
CCOC(=O)CSc1nc(C2CC2)cc(-c2ccc(Cl)cc2)c1C#N | i | -7% | -49% | 21µM* | 6 | 26%
CC/C(=N/NS(=O)(=O)c1ccc(Cl)cc1)c1ccc(O)cc1 | i | 0% | / | i | -3 | 0%
CC(=O)Nc1ccc(NC(=O)C2Cc3c(-c4cccc(NC(C)=O)c4)ccnc3O2)cc1 (centres undefined) | i | / | / | i | / | /
CCc1ccc(-c2cn(-c3nc(C)cc(C)n3)c(=N)o2)cc1 | 21µM* | -2% | 0% | ? | -2 | 23µM*
CCCN1C(=O)C2(c3ccccc31)c1c(oc3ccccc3c1=O)C(=O)N2CCCOC(C)C (centres undefined) | i | / | / | ? | / | /
Cc1cccc(NC(=S)NC(=O)c2cccs2)n1 | i | -1% | 2.9µM* | ? | -5 | 1%
N#Cc1c(-c2ccc(Cl)cc2)cc(-c2cccs2)nc1SCC(=O)O | i | 73% | 5% | i | -7 | 23µM*
O=C1CCSC2(C(=O)N(Cc3ccc(F)cc3)c3ccccc32)N1c1ccc(F)c(F)c1 (centres undefined) | i | / | / | i | / | /
SMILES | KB-3-1 tox | ASM inhibitor | SW480 rerep | KB-V1 cytotox | Giardia kill | MCF10A rereplic
COc1ccc(C(=O)Nc2ccc(Oc3ncnc4sc(-c5ccccc5)cc34)cc2)cc1OC | i | 7% | / | i | -8 | 3.3µM*
Cc1nc(NCCc2cnc[nH]2)c2oc3ccccc3c2n1 | i | -1% | -6% | ? | 23 | 12%
COc1ccc(S(=O)(=O)N2CCOCC2)cc1NC(=O)Cc1sc(C)nc1-c1ccc(F)cc1 | ? | 2% | 4% | 12µM* | -6 | 3%
COc1cccc(NC(=O)c2ccccc2Oc2ccccc2)c1 | i | -4% | -22% | i | -13 | -1%
CCOc1ccc(CNC(=O)c2cc3c(s2)-c2ccccc2OC3)cc1 | i | / | / | i | / | /
COc1ccc(C(=O)Nc2cnn(Cc3ccc(Cl)cc3)c2)cc1OC | 5.8µM* | -2% | -694% | i | -5 | 12µM*
COc1cc(/C=C2\SC(=Nc3ccc(O)cc3)NC2=O)cc(OC)c1OC | 4.6µM* | 1% | 3.3µM* | i | 8 | ?
C/C=C/Cn1c(SCc2ccccc2)nc2c1c(=O)[nH]c(=O)n2C | i | -4% | -2% | 2.9µM* | 7 | 4%
O=C1CN2Cc3c(ccc(Cl)c3Cl)N=C2N1 | i | 2% | ? | 0.16µM* | 5 | 7%
Cc1ccc(NC(=O)COc2ccc(Br)cc2CO)cc1S(=O)(=O)N1CCOCC1 | i | -12% | -14% | i | -21 | 25%
CC(C)Nc1cccc(S(=O)(=O)N2CCCN(S(=O)(=O)c3ccc4c(c3)OCCO4)CC2)c1 | i | / | / | i | / | /
COc1ccc(NC(=O)C2CCC(CNS(=O)(=O)c3cccc4nsnc34)CC2)cc1OC (centres undefined) | i | / | / | i | / | /
CC(=O)N1CCc2cc(S(=O)(=O)NCCC(=O)N3CCN(Cc4ccccc4)CC3)ccc21 | ? | 6% | 3% | 16µM* | 13 | 26%
COc1cccc(N2CCN(S(=O)(=O)c3cc(-c4cc(C)no4)ccc3C)CC2)c1 | i | / | / | ? | / | /
CC(C)(C)C(=O)COC(=O)C1=NN(c2ccccc2)C(=O)CC1 | i | -1% | 2% | i | -25 | -7%
C=C1CCC2C(C)(C)[C@H](O)CC[C@@]2(C)[C@@H]1COc1cc(=O)oc2ccccc12 (some centres undefined) | i | ? | -3% | i | -9 | ?
Cc1ccc(S(=O)(=O)N(Cc2cc3ccccc3[nH]c2=O)c2cccc(C)c2)cc1 | i | -5% | 4.1µM* | ? | -10 | ?
COc1ccc(-c2nn(C)c3sc(C(=O)N4CCN(c5cccc(C)c5C)CC4)cc23)cc1OC | i | / | / | i | / | /
Cc1ccc(C(OCC(O)CNC(CO)C(O)c2ccc([N+](=O)[O-])cc2)c2ccccc2)cc1 (centres undefined) | i | -4% | ? | 16µM* | 3 | ?
